Bioassay records (PubChem BioAssay)
S2 tox: Viability Counterscreen for Primary qHTS for Inhibitors of ATXN expression; AID 651635, 2014; 0.49% of 400,000 active; Potency, µM (series often up to 56.7 µM), usual class: cytotoxic; S2 cells (HEK-293 line with an ATXN2-luciferase reporter) viability, CellTiter-Fluor protease fluorescence, 24 h; note: nearly all actives have a fitted effect of over 40% in size
TGFb SMAD3 inh: qHTS for Inhibitors of TGF-b; Potency, µM (titrated, usually from 46.1 µM), without a hit: top-dose activity, negative = inhibition, actives largely listed as inhibitors; AID 588855, 2011; 1.2% of 410,000 active; HepG2 CAGA-GFP TGF-b/SMAD3 reporter, GFP fluorescence, 18 h; TGF-beta stimulated, 500 pg/mL final; note: % is set by controls: 0 for no effect and ±100 for the full control effect; nearly all actives have a fitted effect of over 65% in size
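HEPG2 CAGA-GFP cells (1000/well, DMEM with 1% FBS) were pre-incubated 2 h at 37 degrees C, given compound by pin tool, then stimulated with TGF-beta at 500 pg/mL final for 18 h before per-cell GFP fluorescence imaging.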
TDP1 cell CPT: qHTS for Inhibitors of human tyrosyl-DNA phosphodiesterase 1 (TDP1): qHTS in cells in presence of CPT; chicken DT40 Tdp1-/-;hTDP1 cells + 20 nM CPT, ATP luminescence, 48 h; AID 686979, 2013; Potency, µM (titrated, usually from 46.2 µM), for the others: at the top dose activity change, negative = growth inhibition, most hits filed as inhibitors; 12% of 420,000 active; note: % is set by controls: 0 for no effect and ±100 for the full control effect; nearly all actives have a fitted effect of over 55% in size
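Cell growth measured by CellTiter-Glo luminescence after a minimum 48 h, 37 C compound exposure with 20 nM CPT in Tdp1-knockout DT40 cells stably expressing hTDP1, seeded 400/well; qHTS titration format.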
ATXN2 expr inh: Primary qHTS for Inhibitors of ATXN expression. 0.72% of 360,000 active. HEK-293 ATXN2-luciferase reporter, luminescence, 24 h. Potency, µM (doses to about 57 µM), inactives show top-dose activity change, negative = inhibition, usual class: inhibitors; note: % is set by controls: 0 for no effect and ±100 for the full control effect; nearly all actives have a fitted effect of over 55% in size
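qHTS (up to 57 uM final) was run with 24 h compound exposure of reporter cells at 37 °C. Each well was multiplexed: SteadyGlo luminescence measured ATXN2-luciferase expression after a fluorogenic Gly-Phe-AFC viability readout (25 uM final).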
TDP1 cell noCPT: qHTS for Inhibitors of human tyrosyl-DNA phosphodiesterase 1 (TDP1): qHTS in cells in absence of CPT; DT40 Tdp1-/- hTDP1 cells, no CPT, ATP luminescence, 48 h; Potency, µM (titrated, usually from 46.2 µM), without a hit: at the top dose activity change, negative = growth inhibition, most hits filed as inhibitors; 15% of 420,000 active; note: % is set by controls: 0 for no effect and ±100 for the full control effect; nearly all actives have a fitted effect of over 55% in size
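Chicken DT40 Tdp1-/- cells stably complemented with human TDP1 were seeded at 400 cells/well with DMSO in place of 20 nM camptothecin. After compound pinning, cells grew at least 48 hr at 37 °C; viability read by CellTiter-Glo luminescence.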
HepG2 viability: qHTS for Inhibitors of TGF-b: Cytotox Counterscreen | AID 588856, 2011 | 0.76% of 410,000 active | Potency, µM (series often up to 46.1 µM), inactives show at the top dose activity change, negative = cytotoxicity, actives largely listed as cytotoxic | HepG2 CAGA-GFP viability, ATP luminescence, 18 h
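HepG2 CAGA-GFP cells (1000/well, DMEM with 1% FBS) received compound, then TGF-beta at 500 pg/mL final, and were incubated 18 hours at 37 degrees C. Viability was read by CellTiter-Glo luminescence. Media-only wells were set as complete cell-killing and DMSO as no toxicity.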
* = called active by the depositor. Compounds with a hit are over-represented: about 17% of the library has one in this group of screens. Calls come from the whole dose curve; as a rule, active = well fitted curve in the direction sought with a large enough effect; inconclusive = small, poorly fitted or top-dose-only effect, or another doubt; inactive = no such curve, though single readings can be large; an effect the other way counts as inactive or inconclusive. Potency is the fitted concentration of half-maximal effect.

Cc1noc(NS(=O)(=O)c2ccc(NC(=O)NC(C)(C(F)(F)F)C(F)(F)F)cc2)c1C was read as S2 tox inactive, TGFb SMAD3 inh -6%, TDP1 cell CPT -17%, TDP1 cell noCPT -13% and HepG2 viability -10%.
`O=C(Nc1ccc(N2CCOCC2)cc1)C1CC(O)CN1S(=O)(=O)c1ccc(Cl)cc1` (stereo not given) gave S2 tox inactive, TGFb SMAD3 inh -6%, TDP1 cell CPT -23%, ATXN2 expr inh 8%, TDP1 cell noCPT -18% and HepG2 viability -29%.
Screening CCN(CC(=O)Nc1ccccc1OC)CC(=O)Nc1c(Cl)ccc(C)c1Cl returned S2 tox inactive, TGFb SMAD3 inh 4%, TDP1 cell CPT inconclusive, ATXN2 expr inh -12%, TDP1 cell noCPT 15µM* and HepG2 viability -5%.
For c1ccc(C[n+]2csc3ccccc32)cc1 the results were S2 tox inactive, TGFb SMAD3 inh -12%, TDP1 cell CPT 1µM*, ATXN2 expr inh -16%, TDP1 cell noCPT 1µM* and HepG2 viability -21%.
`CCc1c(C)nc2nncn2c1NCc1ccc(Cl)cc1` gave TDP1 cell CPT 8.2µM*, TDP1 cell noCPT 4.6µM* and HepG2 viability -18%.
Cc1ccc(Cn2cc(C(=O)c3ccc(C)cc3)c(=O)c3ccc(C)nc32)cc1 was read as TGFb SMAD3 inh inconclusive, TDP1 cell CPT inconclusive, TDP1 cell noCPT inconclusive and HepG2 viability -19%.
Cc1sc2c(c1C)c(=O)n(CCc1ccccc1)c(=O)n2Cc1cccc(F)c1 was read as S2 tox inactive, TGFb SMAD3 inh -18%, TDP1 cell CPT inconclusive, ATXN2 expr inh -3%, TDP1 cell noCPT 5.8µM* and HepG2 viability -21%.
CCCn1c(SCc2nc3sc(C)c(C)c3c(=O)[nH]2)nc2ccccc2c1=O was read as S2 tox inactive, TGFb SMAD3 inh -9%, TDP1 cell CPT inconclusive, ATXN2 expr inh -13%, TDP1 cell noCPT 15µM* and HepG2 viability 3%.
`Cc1ccc(C(O)(COC(=O)C(C)C)COC(=O)C(C)C)c(O)c1` gave S2 tox inactive, TGFb SMAD3 inh 17%, TDP1 cell CPT 4.6µM*, ATXN2 expr inh -3%, TDP1 cell noCPT 3.7µM* and HepG2 viability 7%.
Screening Cc1ccc(C(=O)NNC(=O)COc2ccc(Cl)cc2C)o1 returned S2 tox inactive, TGFb SMAD3 inh 2%, TDP1 cell CPT inconclusive, ATXN2 expr inh 12%, TDP1 cell noCPT inconclusive and HepG2 viability 2%.
Screening Cc1ncc(Cc2ccccc2)c(C2CCN(S(=O)(=O)C[C@]34CC[C@H](CC3=O)C4(C)C)CC2)n1 returned S2 tox inconclusive, TDP1 cell CPT inconclusive and TDP1 cell noCPT 15µM*.
`COC(=O)c1ccc(S(=O)(=O)c2ccc(Cl)cc2)c(N)c1` gave S2 tox inactive, TGFb SMAD3 inh -3%, TDP1 cell CPT inconclusive, ATXN2 expr inh 3%, TDP1 cell noCPT inconclusive and HepG2 viability -1%.
CCCCNS(=O)(=O)c1cccc(NC(=O)[C@@H]2O[C@H](CO)[C@H](O)[C@H](O)[C@H]2O)c1 was read as S2 tox inactive, TGFb SMAD3 inh 0%, TDP1 cell CPT -9%, ATXN2 expr inh -2%, TDP1 cell noCPT inconclusive and HepG2 viability -58%.
`CC(C)C(=O)N1CCN(c2ccc(NC(=O)c3cccs3)cc2Cl)CC1` gave S2 tox inconclusive, TGFb SMAD3 inh -14%, TDP1 cell CPT 23µM*, ATXN2 expr inh -17%, TDP1 cell noCPT 13µM* and HepG2 viability -30%.
Screening Cc1ccccc1N(C(=O)CNC(=O)c1ccco1)C(C(=O)NC1CCCCC1)c1ccncc1 (stereo not given) returned S2 tox inconclusive, TGFb SMAD3 inh -14%, TDP1 cell CPT 4%, ATXN2 expr inh -4%, TDP1 cell noCPT 2% and HepG2 viability -36%.
COc1ccccc1N1CCN(/N=C/C(Cl)=C/c2ccccc2)CC1 was read as S2 tox inactive, TGFb SMAD3 inh -19%, TDP1 cell CPT 26µM*, ATXN2 expr inh 34%, TDP1 cell noCPT 16µM* and HepG2 viability -7%.
For COCCN(C(=O)c1ccc(N2C(=O)c3ccccc3C2=O)cc1)c1c(N)n(CC(C)C)c(=O)[nH]c1=O the results were S2 tox inactive, TGFb SMAD3 inh 0%, TDP1 cell CPT -3%, ATXN2 expr inh 2%, TDP1 cell noCPT -3% and HepG2 viability 7%.
Cc1ccc(-c2nc(S(=O)(=O)c3ccc(C)cc3)c(N(C)C)o2)cc1 was read as S2 tox inconclusive, TGFb SMAD3 inh 23%, TDP1 cell CPT inconclusive, ATXN2 expr inh -2%, TDP1 cell noCPT 23µM* and HepG2 viability -2%.
CCCCCC(=O)N1C[C@H](n2cc(COC(=O)c3ccccc3)nn2)[C@@H](O)C[C@@H]1c1ccccc1 was read as S2 tox inactive, TGFb SMAD3 inh 3%, TDP1 cell CPT 4%, ATXN2 expr inh 2%, TDP1 cell noCPT 4% and HepG2 viability 6%.
Cn1nc(CC(=O)NCc2ccc(C(F)(F)F)cc2)c2ccccc2c1=O was read as S2 tox inactive, TGFb SMAD3 inh 2%, TDP1 cell CPT 29µM*, ATXN2 expr inh -14%, TDP1 cell noCPT 10µM* and HepG2 viability -1%.
`O=C(Nc1cccc(S(=O)(=O)N2CCCC2)c1)c1cc(-c2ccccn2)nc2ccccc12` gave S2 tox inactive, TGFb SMAD3 inh -5%, TDP1 cell CPT 23µM*, ATXN2 expr inh 0%, TDP1 cell noCPT 21µM* and HepG2 viability -16%.
For O=C(NNC(=S)Nc1ccc(F)cc1)c1cccc([N+](=O)[O-])c1 the results were S2 tox inactive, TGFb SMAD3 inh 3%, TDP1 cell CPT -8%, ATXN2 expr inh -12%, TDP1 cell noCPT -3% and HepG2 viability -39%.
For CNC(=O)C1CCC(Cn2c(=O)c3sccc3n(CC(=O)N3CCCC(C)C3)c2=O)CC1 (stereo not given) the results were S2 tox inconclusive, TGFb SMAD3 inh 0%, TDP1 cell CPT -4%, ATXN2 expr inh 1%, TDP1 cell noCPT 3% and HepG2 viability -11%.
